The supplement of paper PMC13380429

What was measured:
[1] = system: Vero E6 infected with SARS-CoV-2; assay: morphology score (similarity to uninfected cells); higher = more like uninfected cells; settings: 24 h
[2] = system: Vero E6 infected with SARS-CoV-2; assay: SARS-CoV-2 infection rate relative to infected DMSO; higher = more infection, active = 60 or less; settings: 24 h

## NCCS [cysteamine] (10 µM)
[1]
  morphology score: -0.0321
[2]
  SARS-CoV-2 infection rate: 112% (inactive)

## O=C(NCCCN1CCCCCC1)C(c1ccccc1)C1CCCCC1 (configuration not stated) (10 µM)
[1]
  morphology score: 0.404
[2]
  SARS-CoV-2 infection rate: 75.5% (inactive)

## NS(=O)(=O)Cc1noc2ccccc12 [zonisamide] (10 µM)
[1]
  morphology score: 0.165
[2]
  SARS-CoV-2 infection rate: 95.5% (inactive)

## O=C(Nc1cc(-c2ccccc2)nn1-c1ccccc1F)c1ccc([N+](=O)[O-])cc1 (10 µM)
[1]
  morphology score: 0.233
[2]
  SARS-CoV-2 infection rate: 93.5% (inactive)

## NS(=O)(=O)Nc1ncnc(OCCOc2ncc(Br)cn2)c1-c1ccc(Br)cc1 (10 µM)
[1]
  morphology score: 0.0685
[2]
  SARS-CoV-2 infection rate: 120% (inactive)

## C[C@H]1O[C@H](O[C@H]2[C@H](O)[C@@H](O)[C@@H](O[C@H]3[C@H](O)[C@@H](O)C(O)O[C@@H]3CO)O[C@@H]2CO)[C@H](O)[C@@H](O)[C@@H]1N[C@H]1C=C(CO)[C@@H](O)[C@H](O)[C@H]1O (some centres not stated) [acarbose] (10 µM)
[1]
  morphology score: 0.085
[2]
  SARS-CoV-2 infection rate: 100% (inactive)

## CCN(CC)Cc1ccc(C(=O)N(CCc2ccccc2OC)[C@@H]2CCNC2)cc1 (10 µM)
[1]
  morphology score: 0.0144
[2]
  SARS-CoV-2 infection rate: 98.5% (inactive)

## NCCCCN(Cc1nc2ccccc2[nH]1)[C@H]1CCCc2cccnc21 (10 µM)
[1]
  morphology score: 0.0412
[2]
  SARS-CoV-2 infection rate: 102% (inactive)

## C1=C2CCCN[C@H]2[C@@H]2C[C@H]1[C@H]1CCCCN1C2 [aloperine] (10 µM)
[1]
  morphology score: 0.199
[2]
  SARS-CoV-2 infection rate: 102% (inactive)

## COc1ccc(OC)c2c(=S)c3ccccc3[nH]c12 (10 µM)
[1]
  morphology score: -0.0609
[2]
  SARS-CoV-2 infection rate: 106% (inactive)

## CNCCN(C)Cc1c[nH]nc1-c1ccc(O[C@H]2C[C@H](OCCC3CCOCC3)C2)cc1 (10 µM)
[1]
  morphology score: -0.0509
[2]
  SARS-CoV-2 infection rate: 108% (inactive)
